Autofluor counter = counter-screen for toxin protease inhibitors: compound fluorescence; compound autofluorescence counterscreen, microsphere flow cytometry; hits give high values; fluorescence intensity (test concentration not listed); 360,000 compounds, 3.1% hits; in the data active = fluorescence intensity above about 16000; inconclusive = no clear call, values can overlap the other calls
BoNT-A LC inh2 = BoNT/A light chain protease inhibitors, primary screen, biochemical, flow cytometry, MLPCN library; multiplex microsphere protease substrate cleavage; AID 588499, 2011; inhibition, % at 10 µM; Botulinum neurotoxin type A light chain protease (Clostridium botulinum A str. ATCC 3502); 360,000 compounds, 0.17% hits
MazF activator = activators of E. coli MazEF toxin-antitoxin RNase, primary screen, biochemical, fluorescence, uHTS; Endoribonuclease toxin MazF (Escherichia coli (strain K12)), P0AE70; FAM/BHQ RNA-DNA oligo cleavage fluorescence, 5 h; activation, % at 20 µM; 350,000 compounds, 0.32% hits; in the data active = activation above about 50%
BoNT-F LC inh = BoNT/F light chain protease inhibitors, primary screen, biochemical, flow cytometry, MLPCN library. AID 588497, 2011. 360,000 compounds, 0.22% hits. Multiplex microsphere protease cleavage assay. Botulinum neurotoxin type F light chain protease (Clostridium botulinum). inhibition, % at 10 µM; in the data active = inhibition above about 35%, passing the limit was not always enough; inconclusive = no clear call, values can overlap the other calls
VHR inh abs = VHR1 phosphatase inhibitors, primary screen, biochemical, absorbance, uHTS; recombinant VHR phosphatase, pNPP absorbance; Dual specificity protein phosphatase 3 (Homo sapiens), P51452; inhibition, % at 13.3 µM; 290,000 compounds, 0.52% hits; AID 1654, 2009; in the data active = inhibition above about 50%
Anthrax LF inh2 = Bacillus anthracis LF protease inhibitors, primary screen, biochemical, multiplex microsphere, MLPCN library | multiplex microsphere protease cleavage assay | inhibition, % at 10 µM | AID 588501, 2011 | Lethal factor (Bacillus anthracis), P15917 | 360,000 compounds, 0.12% hits
Target sequence (P15917 whole entry, looked up): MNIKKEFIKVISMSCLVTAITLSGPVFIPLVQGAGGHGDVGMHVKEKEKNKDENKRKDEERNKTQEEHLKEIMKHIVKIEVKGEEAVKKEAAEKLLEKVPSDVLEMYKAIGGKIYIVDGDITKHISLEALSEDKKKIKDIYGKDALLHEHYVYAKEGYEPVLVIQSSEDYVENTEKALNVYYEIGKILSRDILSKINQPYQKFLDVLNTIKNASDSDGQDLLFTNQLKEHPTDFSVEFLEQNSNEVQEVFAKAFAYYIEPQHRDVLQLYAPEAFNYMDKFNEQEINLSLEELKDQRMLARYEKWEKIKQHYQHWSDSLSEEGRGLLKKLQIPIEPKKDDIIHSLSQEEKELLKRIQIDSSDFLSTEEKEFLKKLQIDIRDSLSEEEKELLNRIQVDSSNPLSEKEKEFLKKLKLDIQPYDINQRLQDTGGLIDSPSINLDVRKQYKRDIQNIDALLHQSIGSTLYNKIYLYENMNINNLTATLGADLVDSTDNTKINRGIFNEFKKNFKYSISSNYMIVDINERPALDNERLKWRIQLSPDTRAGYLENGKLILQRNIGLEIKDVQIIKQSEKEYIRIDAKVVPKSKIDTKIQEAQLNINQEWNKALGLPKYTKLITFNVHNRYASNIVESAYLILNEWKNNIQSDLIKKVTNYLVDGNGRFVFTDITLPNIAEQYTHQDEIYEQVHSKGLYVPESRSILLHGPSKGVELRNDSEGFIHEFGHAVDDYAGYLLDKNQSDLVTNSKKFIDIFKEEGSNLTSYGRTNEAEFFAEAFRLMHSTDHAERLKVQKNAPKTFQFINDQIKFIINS
Large screens that a line does not name were inactive. Hits are enriched below; roughly 4% of the tested compounds scored in any of these assays. Rule as the data show it, unless noted: active = inhibition above about 30%; inconclusive = no clear call, values can overlap the other calls; inactive = below that.

Cc1ccc(/C=c2/sc3nnc(-c4ccccc4Cl)n3c2=O)o1	Autofluor counter 16190
CN(C)CCCn1c(=O)n(CCc2ccccc2)c(=O)c2c3c(sc21)CCCCC3	none
CCC(=O)c1ccc(OC(=O)c2cnccn2)cc1	none
O=C(COc1ccccc1)Nc1nnc(COc2ccccc2)s1	none
Cc1ccc(-c2nc(-c3ccncc3)no2)cc1C	Autofluor counter inconclusive, BoNT-F LC inh inconclusive, VHR inh abs 59
CCCN=C1N/C(=C\c2ccco2)C(=O)N1c1ccccc1	MazF activator 51.5
Cc1c(NC(=O)C(C)OC(=O)Cc2ccccc2)c(=O)n(-c2ccccc2)n1C (stereo not given)	Autofluor counter 24503
O=[N+]([O-])c1ccc(NC(=S)N2CCCC2)cc1	VHR inh abs 50.7
CC(=O)Nc1nc2ccccc2n1CCN(C)C	none
CNC(=S)N(C)/N=C1/C(=O)N(Cc2c(Cl)cccc2Cl)c2ccccc21	none (no result: VHR inh abs)
COc1ncnc2sc(-c3ccccc3)cc12	none
COc1ccccc1NC(=O)C1=C(C)Nc2nnnn2C1c1cc(Br)ccc1OC (stereo not given)	Autofluor counter 23731
CC(=O)N(C(C)=O)c1nc(-c2ccccc2)cn1/N=C/c1ccccc1	BoNT-F LC inh inconclusive
COc1ccc(N2C(=O)CSC2c2ccc3c(c2)OCO3)cc1 (stereo not given)	Autofluor counter 16403
O=C(Nc1ccc(Cl)cc1)N1CCSC1=NCc1ccccc1	none
CC1CCN(S(=O)(=O)c2cccc(S(=O)(=O)N3CCOCC3)c2)CC1	Autofluor counter 16191
CC(C)C(O)P(=O)(OCc1ccccc1)c1ccc(N(C)C)cc1 (stereo not given)	Autofluor counter 20468
CN1CCN(CCCNc2nc3ccccc3c3nc(-c4ccccc4)nn23)CC1	none (no result: VHR inh abs)
O=C(NCc1cccnc1)C(C(=O)c1ccc(F)cc1)n1ccccc1=O (stereo not given)	Autofluor counter 22039, BoNT-A LC inh2 inconclusive
O=C(CCCOc1ccc(Cl)cc1Cl)NCCc1nnc2ccccn12	none
O=c1c(-c2nnc(SCc3ccc(Cl)cc3Cl)o2)cccn1Cc1ccccc1	Autofluor counter 22041, BoNT-A LC inh2 inconclusive
COCCn1c(SCC(=O)Nc2ccc(S(=O)(=O)N3CCOCC3)cc2)nc2ccccc21	Autofluor counter 23038, BoNT-A LC inh2 inconclusive
CCOC(=O)CNC(=O)CNC(=O)c1ccc(OC(C)C)cc1	none
O=C(Oc1ccc2c(c1)OCO2)c1ccc(Br)c(S(=O)(=O)N2CCOCC2)c1	Autofluor counter 23166, BoNT-A LC inh2 inconclusive
CSc1ccccc1C(=O)Nc1ccc(C)c(C)c1	Autofluor counter 16135, BoNT-A LC inh2 inconclusive
Cc1c(NC(C)c2cc(Cl)ccc2O)c(=O)n(-c2ccccc2)n1C (stereo not given)	none
O=C(CNC(=O)c1ccncc1)N/N=C/c1ccc(Br)cc1	BoNT-A LC inh2 inconclusive, BoNT-F LC inh inconclusive
CC(C)(C)OC(=O)NCCCCCc1nnc(SCC(=O)Nc2cccc(Cl)c2)o1	Autofluor counter 16480
Cc1ccc(N(CC(=O)N2CCN(C3CCCCC3)CC2)S(=O)(=O)c2cccnc2)cc1	Autofluor counter 21207, BoNT-A LC inh2 inconclusive
CC(C)(C)OC(=O)N1CCC[C@@H]1C(=O)N1CCC(C(=O)O)CC1	none
CC(C)(C)NS(=O)(=O)c1ccc(NC(=S)NC(=O)C2CCC2)cc1	none
CCCCOP(=O)(CN1CCOCC1)OCCCC	none
Clc1ccc(Sc2oc(/C=N/n3cnnc3)cc2Br)cc1	Autofluor counter 19698
CCOC(=O)N1CCC(Nc2c(Nc3cccc(CC)c3)c(=O)c2=O)CC1	Autofluor counter 18932
O=[N+]([O-])c1ccc(Cl)c(/C=N/NC(=S)Nc2ccccc2)c1	Autofluor counter 16957, BoNT-A LC inh2 inconclusive
Cc1noc(C)c1CSc1nnc2ccccn12	Autofluor counter 19015
Cc1ccc(-n2c(Cc3ccccc3)n[nH]c2=S)cc1	Autofluor counter 22337
COc1cc(NC(=O)c2cccnc2)ccc1-c1cc2ccccc2oc1=O	none (no result: Autofluor counter, BoNT-A LC inh2, MazF activator, BoNT-F LC inh, Anthrax LF inh2)
Cn1c(=O)oc2cc(S(=O)(=O)NCCc3ccccc3)ccc21	VHR inh abs 57

Assay outcomes as filed in PubChem.
